Source: the supplement of paper PMC9801561
± gives the standard deviation of the averaged measurements.

System: Escherichia coli Nissle 1917
Test: area under OmniLog respiration curve over 48 h (OmniLog units x h); higher = more growth / nutrient utilisation; extreme values may be limits of the assay
Conditions: nutrient role: C-Source, carbohydrate; incubation: 48 h, 37 °C

Row | SMILES | area under OmniLog respiration curve
1 | OC[C@H]1OC(O)[C@H](O)[C@@H](O)[C@@H]1O (stereo partly drawn) [a-D-Glucose] | 7320 ± 620
2 | CO[C@H]1O[C@H](CO)[C@@H](O)[C@H](O)[C@@H]1O [a-Methyl-D-Mannoside] | 16.9 ± 21
3 | OC[C@H]1O[C@H](O[C@H]2[C@H](O)[C@@H](O)[C@H](O)O[C@@H]2CO)[C@H](O)[C@@H](O)[C@@H]1O [Maltose] | 7970 ± 810
4 | OCC1(O)OC[C@@H](O)[C@H](O)[C@@H]1O (stereo partly drawn) [D-Tagatose] | 6560 ± 520
5 | CO[C@@H]1OC[C@@H](O)[C@H](O)[C@H]1O [b-Methyl-D-Xyloside] | 4.72
6 | O[C@@H]1[C@@H](O)[C@@H](O)CO[C@H]1O [L-Arabinose] | 8240 ± 430
7 | OC[C@H]1OC(O)[C@H](O)[C@@H](O)[C@H]1O (stereo partly drawn) [D-Galactose] | 7350 ± 520
8 | CO[C@@H]1O[C@H](CO)[C@H](O)[C@H](O)[C@H]1O [b-Methyl-D-Galactoside] | 6290 ± 550
9 | CO[C@H]1O[C@H](CO)[C@@H](O)[C@H](O)[C@H]1O [a-Methyl-D-Glucoside] | 4.72
10 | O[C@@H]1[C@H](O)[C@H](O)CO[C@H]1O [D-Ribose] | 9520 ± 880

Same assay, conditions: nutrient role: C-Source, carboxylic acid; incubation: 48 h, 37 °C

Row | SMILES | area under OmniLog respiration curve
11 | O=C(O)C[C@H](O)C(=O)O [L-Malic acid] | 8910 ± 230
12 | CC[C@H](O)C(=O)O [a-Hydroxybutyric acid] | 2930 ± 240
13 | O=C(O)C[C@@H](O)C(=O)O [D-Malic acid] | 3920 ± 860
14 | O=C1O[C@@H]([C@H](O)CO)[C@H](O)[C@H]1O [D-Galactonic acid-g-Lactone] | 8410 ± 840
15 | O=C1O[C@H](CO)[C@@H](O)[C@H]1O [D-Ribono-1,4-Lactone] | 4.72
16 | O=C(O)Cc1cccc(O)c1 [m-Hydroxyphenyl Acetic acid] | 114 ± 120
17 | O=C(O)C(O)C(O)C(=O)O (stereo not given) [m-Tartaric acid] | 4.72
18 | O=C(O)CC(CC(=O)O)C(=O)O [Tricarballylic acid] | 5.51 ± 1.4

Same assay, conditions: nutrient role: sole nitrogen source (pyruvate carbon); incubation: 48 h, 37 °C

Row | SMILES | area under OmniLog respiration curve
19 | CC(O)C(N)=O (racemic) [DL-Lactamide] | 57 ± 91
20 | N[C@@H](Cc1ccc(O)cc1)C(=O)O [L-Tyrosine] | 1110 ± 450
21 | Nc1nc2c(ncn2[C@@H]2O[C@H](CO)[C@@H](O)[C@H]2O)c(=O)[nH]1 [Guanosine] | 442 ± 580
22 | NO [Hydroxylamine] | 5.62 ± 1.6
23 | NC(N)=O | 4.72
24 | CSCC[C@H](N)C(=O)N[C@@H](C)C(=O)O | 6410 ± 1200
25 | NCCO [Ethanolamine] | 27.4 ± 39
